Unmarked numbers belong to inactive results. How the calls were made is not given here.
Tests used:
[1] = system: Botulinum neurotoxin type F light chain protease (Clostridium botulinum); assay: Clostridium botulinum type F light chain protease inhibitors, microsphere substrate cleavage, validation (AID 588459); conditions: multiplex microsphere protease substrate cleavage assay, flow cytometry; at 10 µM; hits give high values
[2] = molecular target: Botulinum neurotoxin type A (Clostridium botulinum) (UniProt P0DPI0); assay: BoNT/A light chain protease inhibitors, biochemical, multiplex microsphere flow cytometry, validation set (AID 588460); conditions: at 10 µM, hits give high values
[3] = molecular target: Lethal factor (Bacillus anthracis) (UniProt P15917); assay: Bacillus anthracis lethal factor inhibition, microsphere flow cytometry protease assay, validation at 10 µM (AID 588461); conditions: multiplex microsphere protease cleavage assay, hits give high values

SMILES	inhibition [1]	inhibition [2]	inhibition [3]
COc1cc2c3c(c1)C1(C(=O)N3C(C)(C)C=C2C)C(C#N)=C(N)Oc2cc(C)oc(=O)c21 (stereo not given)	0.4%	2.4%	-3.3%
CCOC(=O)c1ccc(N2C(=O)C(CC(=O)NC)N(CCc3ccc(OC)c(OC)c3)C2=S)cc1 (stereo not given)	-0.6%	-0.4%	-10.1%
CC(C)NCC(O)COc1ccc(CC(N)=O)cc1 (stereo not given)	–	-1.9%	-2.4%
NCCCC(=O)O	–	–	0.3%
Cc1nnc(SCC2=C(C(=O)O)N3C(=O)[C@@H](NC(=O)Cn4cnnn4)[C@H]3SC2)s1	–	–	0.6%
CC[C@H](C)C(=O)O[C@H]1C[C@@H](C)C=C2C=C[C@H](C)[C@H](CC[C@@H]3C[C@@H](O)CC(=O)O3)[C@H]21	–	0.7%	10.4%
Cc1ccc2occ(C(=O)c3ccco3)c(=O)c2c1	1.1%	-0.5%	2.6%
CN(C)CCCN1c2ccccc2CCc2ccc(Cl)cc21	–	-0.7%	-1.4%
N/C(=N\OS(=O)(=O)c1ccc2ccccc2c1)c1cccnc1	-1.4%	-0.9%	0.2%
